# OvCa metastasis: ovarian cancer metastasis inhibition, 3D TME model. SKOV3ip1-GFP adhesion/invasion on 3D omental model, fluorescence. Potency, µM (highest dose often 45.8 µM), for the others: top-dose activity change, negative = inhibition, actives largely listed as inhibitors. actives 0.1% (n = 46,000). AID 1963576;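 also: plate controls were DMSO wells for no effect and tomatine positive control wells for full effect; nearly all actives have a fitted effect of over 65% in size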
#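 qHTS, 4-pt dose (0.36-46 umol/L); SKOV3ip1-GFP, 1,200 cells/well, no FBS; primary omental fibroblast/mesothelial co-culture 48 h pre-grown; 2 h RT + 16 h 37 C; PBS wash, 4% PFA; GFP count 488/509 nm.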
# p53null 32C kill: selectivity test: cytotoxicity in p53 null cells, permissive temperature. H1299-neo p53 null cells, ATP luminescence, 24 h, 32C. Potency, µM (highest dose often 46.1 µM), without a hit: top-dose activity change, negative = cytotoxicity, most hits filed as cytotoxic. actives 0.62% (n = 55,000);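 also: 0% = DMSO only and -100% = full killing by 100 µM tamoxifen; nearly all actives have a fitted effect of over 55% in size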
#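 H1299-neo, 600 cells/well; overnight 37C; cpd up to 46 uM, 24 h at 32C; ATPlite luminescence after 20 min RT; normalized to DMSO (0%) and tamoxifen 100 uM (100% kill); Hill-fit AC50.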
# PMP22 txn prim: modulators of PMP22 gene transcription in S16 Schwann cells | actives 2% (n = 43,000) | S16 Pmp22-F2sN Schwann cells, FLuc/NLuc coincidence luminescence, 24 h | Potency, µM (top dose mostly 57.5 µM), for the others: top-dose activity change, negative = inhibition, hits mostly inhibitors | AID 1508649; active = clear falling dose curves in both reporters; inconclusive = both reporters move, but less clearly or upward; inactive = either reporter flat; the % is the NLuc reporter signal
#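 qHTS, 1536-well. Cells seeded, compounds added by pin tool, 24 h 37C. Nano-Glo reagent 1 (lysis/FLuc), 10 min RT, read; Stop&Glo, 10 min RT, read NLuc.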
# mTORC1 inh: inhibitors of mTORC1 signaling in Tsc2-/- p53-/- MEF cells | Tsc2-/- p53-/- MEF, phospho-rpS6 immunofluorescence/PI, 24 h | Potency, µM (doses to about 38.3 µM), without a hit: at the top dose activity change, negative = inhibition, hits mostly inhibitors | actives 0.78% (n = 44,000) | AID 493208;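 also: plate controls were DMSO for no effect and rapamycin for full effect; nearly all actives have a fitted effect of over 50% in size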
#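 Compounds act on Tsc2-/-, p53-/- fibroblasts carrying an empty vector for 24 h before fixation and dual staining for phospho-S6 and DNA (propidium iodide). Values are percentages of cells above a rapamycin-defined pS6/PI threshold.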
# p53null 39C tox: kills p53 null cells at the nonpermissive temperature; actives 0.97% (n = 55,000); Potency, µM (series often up to 46.1 µM), inactives show at the highest dose activity, negative = cell killing, usual class: cytotoxic; H1299 p53-null (neo) cells, 39C, ATPlite viability, 24 h; AID 904;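 also: 0% = DMSO only and -100% = full killing by 100 µM tamoxifen; nearly all actives have a fitted effect of over 50% in size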
#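 Luminescent ATP signal reported cell survival after H1299 lines (neo, p53 null; or p53 A138V) received up to 46 uM compound and 24 hr incubation at 39C.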
# S16 viability: cytotoxicity in S16 Pmp22-F2sN Schwann cells; S16 Pmp22-F2sN Schwann cells viability, CellTiter-Glo, 24 h; Potency, µM (top dose mostly 57.5 µM), without a hit: at the highest dose activity change, negative = cytotoxicity, actives largely listed as cytotoxic; actives 0.48% (n = 43,000); AID 1508642; also: nearly all actives have a fitted effect of over 65% in size
#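 Viability was measured by CellTiter-Glo luminescence (15 min, room temperature). This followed 24 h at 37 °C of compound exposure (23 nL pin transfer) in S16 Pmp22-F2sN Schwann cells, 500-1,000 per well.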
# * marks the source's active call; other numbers are inactive results; i = inactive; ? = inconclusive; . = not tested or not shown. Shown are actives, neighbours in structure and some others; about 3% of the full set was active somewhere. Unless noted, calls follow the shape of the dose curve; as a rule, active = well fitted curve in the direction sought with a large enough effect; inconclusive = small, poorly fitted or top-dose-only effect, or another doubt; inactive = no such curve, though single readings can be large; an effect the other way counts as inactive or inconclusive. Unless noted, % is scaled to controls: 0 for no effect and ±100 for the full control effect; potency is read from the fitted curve at half-maximal effect.
SMILES,OvCa metastasis,p53null 32C kill,PMP22 txn prim,mTORC1 inh,p53null 39C tox,S16 viability
COc1cc(-c2nc3cnccn3c2Nc2ccc(C(C)C)cc2)ccc1O,-22%,?,?,15µM*,16µM*,?
C[C@]1(CO)CN(c2cc(C(=O)Nc3ccc4c(c3)-c3c(c(C(N)=O)nn3-c3ccc(F)cc3)CC4)c(Cl)cn2)C[C@@]1(C)CO,0%,.,.,.,.,.
CCNc1cc(NC2CCC(O)CC2)nc(Nc2ccc3c(ccn3Cc3ccccc3)c2)n1 (stereo unspecified),-7%,.,.,.,.,.
CC(C)N(CC[C@H](c1ccccc1)c1cc(CO)ccc1O)C(C)C,17%,.,.,.,.,.
CCOc1ccccc1OCCNC(C)Cc1ccc(OC)c(S(N)(=O)=O)c1 (stereo unspecified),12%,.,.,.,.,.
CC(C)=CCCC(C)=CCCC(C)=CCSc1ccccc1C(=O)O,-15%,.,.,.,.,.
CCc1ccc(C2=CC(c3cccc(OC)c3OC)n3c(nc4ccccc43)N2)cc1 (stereo unspecified),13%,14µM*,?,0%,?,?
Cc1ccc(-n2ncc3c(N4CCCCCC4)ncnc32)cc1,3%,3.2µM*,?,15%,11%,-8%
O=C(NCCCN1CCN(c2cccc(Cl)c2)CC1)c1cnn(-c2ccc(F)cc2)c1-n1cccc1,i,13%,?,?,22µM*,-18%
COc1ccc(CNC(=O)Cn2c(=O)nc(-c3ccccc3F)c3cc(Cl)ccc32)cc1,11µM*,-1%,?,0%,12%,5%
COC(=O)c1cc(NC(=O)Cn2ncc3c([nH]c4ccccc43)c2=O)cc(C(=O)OC)c1,0%,-6%,11%,2%,-4%,7%
O=C(NCCCN1CCN(c2cccc(Cl)c2)CC1)c1ccc2nc(Cc3ccccc3)oc2c1,-21%,60%,?,-1%,?,?
Oc1ccc(NCc2ccccc2OCc2ccccc2Cl)cc1,-5%,4%,7µM*,-28%,-18%,20µM*
O=C(c1ccc(Nc2nc3ccccc3n3nnnc23)cc1)N1CCN(c2ccc(F)cc2)CC1,-6%,-2%,4µM*,3%,-19%,?
Cc1cc(F)ccc1S(=O)(=O)NCC(c1ccco1)S(=O)(=O)c1cccs1 (stereo unspecified),?,6%,?,1%,16%,16µM*
COc1cc2cc(CNc3ccc(C)cc3)c(=O)n(CC(=O)Nc3ccc(F)cc3F)c2cc1OC,-23%,-1%,-49%,5.2µM*,-16%,-1%
Cc1cc(-c2ccc(C)c(S(=O)(=O)Nc3ccccc3C(F)(F)F)c2)on1,i,?,-85%,-8%,11µM*,-3%
CCN1CCN(c2cc(C)c3cc(NC(=O)c4ccc(OC)c(OC)c4)ccc3n2)CC1,0%,2%,?,?,-5%,20µM*
CCOCCCNC(=O)c1ccc(-n2c(-c3ccccc3)cc3c2CCCCC3)cc1,-3%,-3%,-57%,-8%,224%,5%
O=C(Nc1nnc(-c2ccco2)o1)c1cc(-c2ccccc2)nc2ccccc12,-1%,.,.,.,.,.
COc1cc(OC)c(NS(=O)(=O)c2c(C)nc3sc(C)cn3c2=O)cc1Cl,5%,-6%,?,-8%,20µM*,?
Cc1ccc(O)c(-c2n[nH]c3c2C(c2ccccc2F)N(Cc2ccco2)C3=O)c1 (stereo unspecified),13µM*,60%,?,-3%,8%,?
Cc1ccc(CN2C(=O)c3ccccc3Sc3ccc(C(=O)NCCCN4CCOCC4)cc32)cc1,i,-12%,?,12µM*,?,-28%
CSc1ccc(CCNC(=O)C(C)n2nc(C)c3sc4ccccc4c3c2=O)cc1 (stereo unspecified),5%,?,3%,0.52µM*,13µM*,4%
CC(=O)NC1=C(NC2CCS(=O)(=O)C2)C(=O)c2ccccc2C1=O (stereo unspecified),.,11µM*,.,.,?,.
SMILES,OvCa metastasis,p53null 32C kill,PMP22 txn prim,mTORC1 inh,p53null 39C tox,S16 viability
O=C1c2ccccc2C(=O)C1c1ccnc2ccccc12,.,?,.,.,16µM*,.
COc1ccc2oc(=O)c(-c3nc4ccc(C)cc4[nH]3)cc2c1,6%,-12%,?,-5%,-20%,-29%
C[C@@H]1CC(=O)NN=C1c1ccc(NN=C(C#N)C#N)cc1,-5%,.,.,.,.,.
CC(C=CC(=O)NO)=C[C@@H](C)C(=O)c1ccc(N(C)C)cc1,0%,.,.,.,.,.
Cc1ccc(Nc2cc(-c3cccc(N4C(=O)c5ccccc5C4=O)c3)ncn2)cc1NS(C)(=O)=O,-12%,.,.,.,.,.
CC1=C(CC(=O)O)c2cc(F)ccc2C1=Cc1ccc(S(C)=O)cc1 (stereo unspecified),37%,.,.,.,.,.
C=C[C@@H]1CN2CCC1C[C@@H]2C(O)c1ccnc2ccc(OC)cc12 (stereo partly specified),-8%,.,.,.,.,.
Nc1ncnc2c1c(-c1cccc(OCc3ccccc3)c1)cn2C1CC(CN2CCCC2)C1 (stereo unspecified),-18%,.,.,.,.,.
COc1ccc(C2CC(=O)c3cc(-c4nc(-c5cccc(Cl)c5)cs4)c(=O)[nH]c3C2)cc1 (stereo unspecified),19%,1%,?,5%,-24%,0%
CC(C)N1[N]C(=C2C=c3cc(O)ccc3=N2)c2c(N)ncnc21,20%,.,.,.,.,.
CC(C)(C)COc1ccc(-n2cc(C(=O)O)cn2)cc1C#N,11%,.,.,.,.,.
Cc1cccc2nc(-c3ccccn3)c(Nc3ccc(F)cc3)n12,?,22%,13µM*,-16%,?,?
CCCCN(C)CCCNC(=O)C1CCN(S(=O)(=O)CC)CC1,?,-6%,-9%,6%,-2%,6%
Oc1ccccc1CNc1cnc2ccccc2c1,.,-4%,.,.,-13%,.
COc1ccc(Nc2c3c(nc4ccc(NC(=O)/C=C/c5cc(OC)c(OC)c(OC)c5)cc24)CCCC3)cc1OC,-9%,13µM*,?,2.1µM*,7.1µM*,11µM*
Cc1ccc(NCc2cc3cc4c(cc3n(CC(=O)Nc3ccc(F)cc3F)c2=O)OCCO4)cc1,18%,2%,?,?,5%,11%
COc1ccccc1[C@H](c1cccc2ccccc12)[C@@](C)(C#N)C(=O)N1CCC(c2cccc(C(F)(F)F)c2)CC1,-1%,.,.,.,.,.
